Results filed as inconclusive are left out. Calls of active or inactive are those of the source. Unless noted, calls follow the shape of the full dose curve.
Legend:
[1] = Nuclear factor erythroid 2-related factor 2/antioxidant responsive element (Nrf2/ARE) small molecule agonists: qHTS cell viability counter screen in human keratinocytes (AID 1919968; active = well fitted curve in the direction sought with a large enough effect in the repeat runs; an effect the other way counts as inactive or inconclusive; also: nearly all actives have a fitted effect of over 55% in size)
Method in brief: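 After a 5 h attachment period, ARE-reporter keratinocytes were dosed with compounds in DMSO and then cultured 23 h at 37 C. Cell viability came from CellTiter-Fluor signal read after a further 1 h.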

[2] = Nuclear factor erythroid 2-related factor 2/antioxidant responsive element (Nrf2/ARE) small molecule agonists: luciferase reporter gene qHTS assay in human keratinocytes (AID 1919969); also: nearly all actives have a fitted effect of over 35% in size; also: potency is read from the fitted curve at half-maximal effect
[3] = biological target: Gonadotropin-releasing hormone receptor (Homo sapiens) (UniProt P30968); experiment: Human gonadotropin-releasing hormone receptor (GnRHR) small molecule agonists, calcium flux assay in GnRHR-HEK293 cells (AID 1920063); also: nearly all actives have a fitted effect of over 35% in size
Sequence of Gonadotropin-releasing hormone receptor (Homo sapiens) (P30968 whole entry, looked up): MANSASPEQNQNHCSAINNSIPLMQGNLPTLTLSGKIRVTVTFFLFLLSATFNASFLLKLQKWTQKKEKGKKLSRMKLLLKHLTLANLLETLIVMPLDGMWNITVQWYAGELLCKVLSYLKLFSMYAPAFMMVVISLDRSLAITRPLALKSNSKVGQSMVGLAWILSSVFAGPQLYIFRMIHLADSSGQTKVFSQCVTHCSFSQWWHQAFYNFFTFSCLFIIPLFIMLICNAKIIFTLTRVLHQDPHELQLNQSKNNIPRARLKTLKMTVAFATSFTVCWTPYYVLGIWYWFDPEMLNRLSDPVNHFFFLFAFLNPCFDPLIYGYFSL
Method in brief: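 We seeded human GnRHR-expressing HEK293 cells for 18 hours, loaded them with calcium dye for an hour at 37 C, added test compounds, and recorded fluorescence intensity kinetically for three minutes.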

[4] = biological target: KiSS-1 receptor (Homo sapiens) (UniProt Q969F8); experiment: Human kisspeptin (KISS1R) small molecule agonists, calcium flux assay in KISS1R-HEK293 cells (AID 1920064; active = well fitted curve in the direction sought with a large enough effect in the repeat runs; an effect the other way counts as inactive or inconclusive)
Sequence of KiSS-1 receptor (Homo sapiens) (Q969F8 whole entry, looked up): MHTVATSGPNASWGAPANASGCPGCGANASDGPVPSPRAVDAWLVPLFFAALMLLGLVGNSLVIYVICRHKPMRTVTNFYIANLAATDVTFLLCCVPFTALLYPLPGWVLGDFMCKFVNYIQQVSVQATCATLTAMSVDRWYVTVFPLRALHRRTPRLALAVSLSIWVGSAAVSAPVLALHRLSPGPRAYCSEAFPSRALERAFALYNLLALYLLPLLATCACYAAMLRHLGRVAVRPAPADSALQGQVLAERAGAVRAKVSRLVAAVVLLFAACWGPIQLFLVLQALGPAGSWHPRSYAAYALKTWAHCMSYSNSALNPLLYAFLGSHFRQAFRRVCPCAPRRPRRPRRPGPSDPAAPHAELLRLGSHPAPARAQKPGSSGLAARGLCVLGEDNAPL
Method in brief: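 Kinetic calcium assay, 1 s sampling over 3 min at Ex/Em 480/540, in HEK293 cells engineered with human KISS1R; compounds delivered in DMSO after 1 h dye loading.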

[5] = G protein-coupled receptor (GPCR) small molecule agonists, calcium flux assay: HEK293 wild type cell line counter screen (AID 1920065)
Method in brief: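 Calcium-sensitive dye, loaded 1 h at 37 C into cells cultured 18 h, reports compound-evoked calcium release as fluorescence (Ex/Em 480/540), measured over 3 min. Agonist mode; 15-point titrations, triplicate.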

[6] = p53 small molecule agonists, cell-based qHTS assay with human liver microsomes (AID 1963577);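 also: p53 response element beta-lactamase reporter cells with liver microsomes plus NADPH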
Method in brief: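 With metabolic activation: human liver microsomes (0.5 mg/mL final) plus NADPH (0.5 mg/mL final) added alongside compounds to p53RE-bla cells; 16 h 37 C exposure; beta-lactamase read by LiveBLAzer fluorescence.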

[7] = p53 small molecule agonists, cell-based qHTS assay with rat liver microsomes (AID 1963578)
Method in brief: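 Metabolic activation by rat liver microsomes and NADPH, each 0.5 mg/mL final, added right after compounds to p53RE-bla reporter cells (4,000/well, plated 5 h earlier). 16 h at 37 C, then LiveBLAzer substrate for 2 h at room temperature in the dark; fluorescence read-out.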

[8] = p53 small molecule agonists, cell-based qHTS assay with human liver microsomes: qHTS cell viability counter screen (AID 1963579); also: nearly all actives have a fitted effect of over 45% in size
Method in brief: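 Metabolic activation used human liver microsomes and NADPH, both 0.5 mg/mL final, over 16 hours at 37 C on p53RE-bla cells (4,000/well). Cytotoxicity measured by CellTiter-Glo luminescence, 30 min at room temperature.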

[9] = p53 small molecule agonists, cell-based qHTS assay with rat liver microsomes: qHTS cell viability counter screen (AID 1963580); also: nearly all actives have a fitted effect of over 45% in size
Method in brief: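 In HCT-116 cells carrying a p53 response element-bla reporter, compounds were metabolically activated in situ by rat liver microsomes with NADPH over 16 h. Cell ATP content then served as the cytotoxicity measure.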

[10] = p53 small molecule agonists, cell-based qHTS assay (AID 1963582; active = well fitted activation curve with a large enough effect in the signal ratio in the repeat runs, not every such curve was filed as active; the % refers to the signal ratio)
Method in brief: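 In this cell-based concentration-response screen, a p53 response element drives beta-lactamase; cells received DMSO-borne compounds after 5 h culture and were incubated a further 16 h before FRET substrate development.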

[11] = biological target: 5-hydroxytryptamine receptor 2A (Homo sapiens) (UniProt P28223); experiment: 5-hydroxytryptamine receptor 2A (HTR2A) small molecule antagonists, cell-based qHTS assay (AID 1963586); also: nearly all actives have a fitted effect of over 45% in size
Sequence of 5-hydroxytryptamine receptor 2A (Homo sapiens) (P28223 whole entry, looked up): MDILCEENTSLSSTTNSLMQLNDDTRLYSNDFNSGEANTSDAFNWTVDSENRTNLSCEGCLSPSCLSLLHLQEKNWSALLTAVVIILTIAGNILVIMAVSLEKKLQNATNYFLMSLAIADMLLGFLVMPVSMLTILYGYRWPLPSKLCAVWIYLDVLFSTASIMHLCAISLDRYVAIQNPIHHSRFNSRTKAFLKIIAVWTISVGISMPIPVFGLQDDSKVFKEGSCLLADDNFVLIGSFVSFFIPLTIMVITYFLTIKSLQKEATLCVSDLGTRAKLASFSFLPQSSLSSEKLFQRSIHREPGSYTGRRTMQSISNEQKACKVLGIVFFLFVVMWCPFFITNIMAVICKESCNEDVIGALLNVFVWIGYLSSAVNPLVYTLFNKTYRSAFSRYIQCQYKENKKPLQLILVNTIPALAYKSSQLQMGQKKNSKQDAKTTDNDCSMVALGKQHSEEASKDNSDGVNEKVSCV
Method in brief: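 Antagonist-mode intracellular calcium assay: DOI (4 nM) added after 5 min compound pre-incubation at room temperature to dye-loaded HTR2A-CHO cells. Fluorescence followed for 3 min, sampled every second.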

[12] = biological target: 5-hydroxytryptamine receptor 2A (Homo sapiens) (UniProt P28223); experiment: 5-hydroxytryptamine receptor 2A (HTR2A) small molecule agonists, cell-based qHTS assay (AID 1963587); also: nearly all actives have a fitted effect of over 30% in size
Method in brief: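 HTR2A-CHO cells, plated 18 h at 37 C/5% CO2, dye-loaded 1 h at 37 C; compounds in DMSO added by pin tool (agonist mode). Intracellular calcium flux read as kinetic fluorescence on FDSS over 2 min at 1 s intervals.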

[13] = biological target: Muscarinic acetylcholine receptor M1 (Homo sapiens) (UniProt P11229); experiment: Cholinergic receptor muscarinic 1 (CHRM1) small molecule antagonists, cell-based qHTS assay (AID 1963588); also: nearly all actives have a fitted effect of over 40% in size; also: potency is read from the fitted curve at half-maximal effect
Sequence of Muscarinic acetylcholine receptor M1 (Homo sapiens) (P11229 whole entry, looked up): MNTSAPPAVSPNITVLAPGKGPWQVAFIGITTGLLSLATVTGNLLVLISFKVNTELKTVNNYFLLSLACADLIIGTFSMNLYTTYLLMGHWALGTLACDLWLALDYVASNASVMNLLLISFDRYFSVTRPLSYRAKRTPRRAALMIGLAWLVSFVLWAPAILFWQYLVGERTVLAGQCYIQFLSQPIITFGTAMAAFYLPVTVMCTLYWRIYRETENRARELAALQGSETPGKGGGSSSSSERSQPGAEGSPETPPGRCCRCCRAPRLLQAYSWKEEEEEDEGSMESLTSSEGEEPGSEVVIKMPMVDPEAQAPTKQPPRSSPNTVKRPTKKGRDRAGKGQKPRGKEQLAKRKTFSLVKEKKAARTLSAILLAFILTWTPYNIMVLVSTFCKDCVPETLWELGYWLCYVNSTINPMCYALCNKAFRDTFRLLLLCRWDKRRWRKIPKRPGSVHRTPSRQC
Method in brief: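 CHRM1-CHO calcium-flux assay, antagonist mode. Cells were seeded 18 h, dye-loaded 1 h at 37 C and given compound for 5 min at RT, then acetylcholine was added at 50nM. FDSS fluorescence was read 3 min; 15 concentrations, three runs.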

[14] = biological target: Muscarinic acetylcholine receptor M1 (Homo sapiens) (UniProt P11229); experiment: Cholinergic receptor muscarinic 1 (CHRM1) small molecule agonists, cell-based qHTS assay (AID 1963589); also: nearly all actives have a fitted effect of over 35% in size
Method in brief: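 Measures agonist-induced intracellular calcium rise. Stable human CHRM1 CHO line, 1 h dye load at 37 C, compounds from DMSO, kinetic fluorescence read.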

[15] = cAMP Responsive Elements (CRE) small molecule agonists, cell-based qHTS assay (AID 1963590)
Method in brief: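 A CRE-responsive beta-lactamase reporter in HEK 293T cells was used. Treatment ran 3 h at 37 C; detection used LiveBLAzer B/G FRET substrate for 2 h at room temperature.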

[16] = cAMP Responsive Elements (CRE) small molecule antagonists, cell-based qHTS assay (AID 1963591; active = well fitted inhibition curve with a large enough effect in the signal ratio in the repeat runs, not every such curve was filed as active; the % refers to the signal ratio)
Method in brief: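 HEK293T cells carrying a CRE-driven beta-lactamase reporter receive compound and NKH477 (0.25 uM final) for 3 h. Fluorescence from LiveBLAzer B/G FRET substrate is read after 2 h at room temperature.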

[17] = biological target: Beta-2 adrenergic receptor (Homo sapiens) (UniProt P07550); experiment: Adrenergic beta2 receptor (ADRB2) small molecule antagonists, cell-based qHTS assay (AID 1963592); also: series mostly up to about 92 µM; nearly all actives have a fitted effect of over 50% in size
Sequence of Beta-2 adrenergic receptor (Homo sapiens) (P07550 whole entry, looked up): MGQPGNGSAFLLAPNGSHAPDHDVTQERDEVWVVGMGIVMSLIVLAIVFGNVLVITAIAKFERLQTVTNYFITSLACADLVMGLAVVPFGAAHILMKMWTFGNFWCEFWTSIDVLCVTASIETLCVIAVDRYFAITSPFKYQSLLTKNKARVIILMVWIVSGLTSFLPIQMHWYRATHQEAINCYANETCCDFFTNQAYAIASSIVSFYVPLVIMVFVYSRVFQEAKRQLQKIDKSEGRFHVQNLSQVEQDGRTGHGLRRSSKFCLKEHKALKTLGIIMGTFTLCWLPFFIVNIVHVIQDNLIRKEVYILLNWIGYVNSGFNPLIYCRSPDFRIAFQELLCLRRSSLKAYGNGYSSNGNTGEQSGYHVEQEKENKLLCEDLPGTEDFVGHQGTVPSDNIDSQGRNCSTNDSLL
Method in brief: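 Cells (CHO, stable ADRB2 overexpression) incubated 18-20hr at 37C; compounds added from DMSO; agonist mix (1nM isoproterenol, 100uM IBMX, 25uM Ro-20-1724) added; 0.5hr RT; d2-cAMP and anti-cAMP-cryptate added; 1hr RT; 665/615 nm read.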

[18] = biological target: D(2) dopamine receptor (Homo sapiens) (UniProt P14416); experiment: Dopamine D2 receptor (DRD2) small molecule antagonists, cell-based qHTS assay (AID 1963595; active = well fitted inhibition curve with a large enough effect in the signal ratio in the repeat runs, with a control signal flat; the % refers to the signal ratio; also: potency is read from the fitted curve at half-maximal effect)
Sequence of D(2) dopamine receptor (Homo sapiens) (P14416 whole entry, looked up): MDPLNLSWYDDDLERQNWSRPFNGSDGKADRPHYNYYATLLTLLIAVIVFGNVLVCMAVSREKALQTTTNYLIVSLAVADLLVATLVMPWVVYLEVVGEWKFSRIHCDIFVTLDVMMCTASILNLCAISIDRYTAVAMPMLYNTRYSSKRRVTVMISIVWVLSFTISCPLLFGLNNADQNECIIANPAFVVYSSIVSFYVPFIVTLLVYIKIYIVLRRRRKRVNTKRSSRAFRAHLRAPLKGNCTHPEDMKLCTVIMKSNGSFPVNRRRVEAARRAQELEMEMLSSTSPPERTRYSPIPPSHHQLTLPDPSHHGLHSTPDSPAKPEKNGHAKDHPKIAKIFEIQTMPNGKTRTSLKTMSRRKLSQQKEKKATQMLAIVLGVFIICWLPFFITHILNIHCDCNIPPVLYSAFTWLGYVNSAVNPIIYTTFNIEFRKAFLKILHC
Method in brief: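 HEK293 cells stably expressing DRD2 were preincubated with 0.1 mM Ro20-1724, then with compound for 10 min at room temperature. Cells were stimulated with 200 nM NKH477 plus 12 nM quinpirole for 30 min, and cAMP was read by HTRF.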

[19] = biological target: D(2) dopamine receptor (Homo sapiens) (UniProt P14416); experiment: Dopamine D2 receptor (DRD2) small molecule agonists, cell-based qHTS assay (AID 1963594); also: nearly all actives have a fitted effect of over 35% in size
Method in brief: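 HEK293 cells stably expressing DRD2 were cultured 24 h at 37 C, then given Ro20-1724 (0.1 mM final) and compounds for 10 min at room temperature. NKH477 (200nM) was then added for 30 min. cAMP was read by HTRF.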
% is scaled to controls: 0 for no effect and ±100 for the full control effect.

CCOC(=O)[C@H](CCc1ccccc1)N[C@H]1CS[C@H](c2cccs2)CN(CC(=O)O)C1=O
inactive: Potency [1] | Potency [2] | Potency [3] | outcome [4] | outcome [5] | Potency [6] | Potency [7] | Potency [8] | Potency [9] | Potency [10] | Potency [11] | Potency [12] | Potency [13] | Potency [14] | Potency [15] | Potency [16] | Potency [17] | Potency [18]

CCCCCCCCCCCC(=O)N(CC)CC
inactive: Potency [1] | Potency [2] | Potency [3] | outcome [4] | outcome [5] | Potency [6] | Potency [7] | Potency [8] | Potency [9] | Potency [10] | Potency [11] | Potency [12] | Potency [13] | Potency [14] | Potency [15] | Potency [17] | Potency [19] | Potency [18]

CC(C(=O)O)c1ccc2c(c1)CC(=O)c1ccccc1S2 (stereo not drawn)
inactive: Potency [1] | Potency [2] | Potency [3] | outcome [4] | outcome [5] | Potency [6] | Potency [7] | Potency [8] | Potency [9] | Potency [10] | Potency [11] | Potency [12] | Potency [13] | Potency [14] | Potency [15] | Potency [16] | Potency [18]

N[C@@H](COP(=O)(O)O)C(=O)O
inactive: activity change, negative = cytotoxicity [1] 7.74% [at 19 µM] | activity, positive = activation [2] 0.218% [at 19 µM] | activity change [3] 0.11% [at 11.8 µM, active compounds read high] | activation [4] 0.255% [at 15.8 µM] | activation [5] -0.0564% [at 11.8 µM] | activation [6] -0.646% [at 13.5 µM] | activation [7] -0.0703% [at 13.6 µM] | activity change, negative = cytotoxicity [8] -1.17% [at 13.5 µM] | activity change, negative = cytotoxicity [9] 4.54% [at 13.5 µM] | activation [10] 1.58% [at 13.5 µM] | activity, negative = inhibition [11] -2.49% [at 12.7 µM] | activation [12] -9.17% [at 15.9 µM] | activity, negative = inhibition [13] 5.54% [at 12.6 µM] | activation [14] 11.1% [at 15.8 µM] | activation [15] -0.511% [at 19 µM] | activity change, negative = inhibition [16] -18.4% [at 18.9 µM] | activity change, negative = inhibition [17] 3.41% [at 19 µM] | activation [19] -3.09% [at 19 µM] | activity change, negative = inhibition [18] -1.71% [at 18.9 µM]

CCCCOC(=O)[C@@H](C)Oc1ccc(Oc2ccc(C(F)(F)F)cn2)cc1
inactive: Potency [1] | Potency [2] | Potency [3] | outcome [4] | outcome [5] | Potency [6] | Potency [7] | Potency [8] | Potency [9] | Potency [10] | Potency [11] | Potency [12] | Potency [13] | Potency [14] | Potency [17] | Potency [19] | Potency [18]

C=CC1CC2C=CC1C2 (stereo not drawn)
inactive: Potency [1] | Potency [2] | Potency [3] | outcome [4] | outcome [5] | Potency [6] | Potency [7] | Potency [8] | Potency [9] | Potency [10] | Potency [11] | Potency [12] | Potency [13] | Potency [14] | Potency [15] | Potency [16] | Potency [17] | Potency [18]

CC1(C)CC(O)CC(C)(C)N1
inactive: Potency [1] | Potency [2] | Potency [3] | outcome [4] | outcome [5] | Potency [6] | Potency [7] | Potency [8] | Potency [9] | Potency [10] | Potency [11] | Potency [12] | Potency [13] | Potency [14] | Potency [15] | Potency [16] | Potency [17] | Potency [18]

CCCC(=O)C(=O)O
active: Potency [13] 10.6 µM
inactive: Potency [1] | Potency [2] | Potency [3] | outcome [4] | outcome [5] | Potency [6] | Potency [7] | Potency [8] | Potency [9] | Potency [10] | Potency [11] | Potency [12] | Potency [14] | Potency [15] | Potency [16] | Potency [17] | Potency [19] | Potency [18]

CCCCNS(=O)(=O)c1ccc(C)cc1
inactive: Potency [1] | Potency [2] | Potency [3] | outcome [4] | outcome [5] | Potency [6] | Potency [7] | Potency [8] | Potency [9] | Potency [10] | Potency [11] | Potency [12] | Potency [13] | Potency [14] | Potency [15] | Potency [19] | Potency [18]

O=C(/C=C/c1ccccc1)OC/C=C/c1ccccc1
inactive: Potency [1] | Potency [2] | Potency [3] | outcome [4] | outcome [5] | Potency [6] | Potency [7] | Potency [8] | Potency [9] | Potency [10] | Potency [11] | Potency [12] | Potency [13] | Potency [14] | Potency [15] | Potency [16] | Potency [17] | Potency [19] | Potency [18]

CN1CCCCC1CCN1c2ccccc2Sc2ccc(S(C)=O)cc21 (stereo not drawn)
inactive: Potency [1] | Potency [2] | Potency [3] | outcome [4] | outcome [5] | Potency [6] | Potency [7] | Potency [8] | Potency [9] | Potency [10] | Potency [12] | Potency [14] | Potency [16] | Potency [17] | Potency [19]
active: Potency [13] 0.0103 µM | Potency [18] 1.88 µM

CCC(=O)C(=O)CC
inactive: Potency [1] | Potency [2] | Potency [3] | outcome [4] | outcome [5] | Potency [6] | Potency [7] | Potency [8] | Potency [9] | Potency [10] | Potency [11] | Potency [12] | Potency [14] | Potency [15] | Potency [16] | Potency [17] | Potency [19]

O=C(O)C1(C(=O)O)CCC1.[NH2-].[NH2-].[Pt+2]
inactive: Potency [1] | Potency [2] | Potency [3] | outcome [4] | outcome [5] | Potency [6] | Potency [7] | Potency [8] | Potency [9] | Potency [10] | Potency [11] | Potency [12] | Potency [15] | Potency [17] | Potency [18]

Oc1ccc(Nc2ccccc2)cc1
inactive: Potency [1] | Potency [3] | outcome [4] | outcome [5] | Potency [6] | Potency [7] | Potency [8] | Potency [9] | Potency [10] | Potency [11] | Potency [12] | Potency [13] | Potency [15] | Potency [19] | Potency [18]
active: Potency [2] 61.1 µM

C=C(C)C(=O)OCCCC
inactive: Potency [1] | Potency [2] | Potency [3] | outcome [4] | outcome [5] | Potency [6] | Potency [7] | Potency [8] | Potency [9] | Potency [10] | Potency [11] | Potency [12] | Potency [13] | Potency [15] | Potency [16] | Potency [17] | Potency [19] | Potency [18]

Reference: PubChem BioAssay (Tox21)
